This is a sample that favours compounds with a hit; in the whole collection about 1.1% have one here.
PI4K2A inh: blocks human PI4K2A kinase activity; hit rate 0.13% among 420,000; AID 1346378; activity change, negative = inhibition, % at 76.9 µM; purified PI4K2A, ADP-Glo luminescence, 1 h; active compounds read low; in the data active = activity change below about -50%; inconclusive = mostly about -30% to -49%;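 note: -100% = wells without enzyme as full effect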
Target sequence (Q9BTU6 whole entry, looked up): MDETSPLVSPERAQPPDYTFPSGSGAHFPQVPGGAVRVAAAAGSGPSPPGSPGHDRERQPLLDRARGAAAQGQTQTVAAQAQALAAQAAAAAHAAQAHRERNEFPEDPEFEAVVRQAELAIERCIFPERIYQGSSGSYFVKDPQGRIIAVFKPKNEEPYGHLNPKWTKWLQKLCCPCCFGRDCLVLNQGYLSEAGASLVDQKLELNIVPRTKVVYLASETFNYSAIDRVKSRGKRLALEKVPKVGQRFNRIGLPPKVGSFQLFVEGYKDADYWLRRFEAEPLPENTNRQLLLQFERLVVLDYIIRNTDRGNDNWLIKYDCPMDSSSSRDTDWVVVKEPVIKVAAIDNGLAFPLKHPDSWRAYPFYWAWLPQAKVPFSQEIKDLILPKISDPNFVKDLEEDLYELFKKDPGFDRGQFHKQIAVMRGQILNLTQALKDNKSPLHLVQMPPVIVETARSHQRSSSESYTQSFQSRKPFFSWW
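Compounds are screened against recombinant PI4K2A using PI as substrate and ATP, the latter dispensed at 300 microM. Reactions run one hour at ambient temperature before ADP-Glo detection; full inhibition defined by wells lacking enzyme.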
a7 integrin act: activators of alpha7 integrin expression for muscular dystrophy; alpha7betagal myoblasts, beta-gal FDG fluorescence, 48 h; Potency, µM (highest dose often 38.3 µM), for inactives: at the top dose activation, hits mostly activators; hit rate 0.064% among 350,000; AID 624291;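 note: potency is the fitted concentration of half-maximal effect; 100% = response of the positive control SU9516; nearly all actives have a fitted effect of over 60% in size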
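alpha7betagal+/- myoblasts (passage 13, 250/well) treated 48 h at 37C with compounds at 1:260 dilution of DMSO stock. Lysed, then beta-galactosidase activity read as FDG fluorescence (ex 480/em 540) after 30 min, with pre-read for autofluorescence.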
TrxR1 inh: rat TrxR1 inhibition; O89049; recombinant rTrxR1, NADPH fluorescence consumption, selenite substrate; Potency, µM (top dose mostly 114 µM), without a hit: at the highest dose activity change, negative = inhibition, usual class: inhibitors; hit rate 1% among 390,000; note: potency is the fitted concentration of half-maximal effect; nearly all actives have a fitted effect of over 65% in size
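Rat TrxR1 (90 nM in the dispensed reagent) was pre-reduced with 400 uM NADPH for 5 min at room temperature, then incubated with compound for 15 min. After 400 uM selenite was added, NADPH fluorescence (Ex 340/Em 450 nm) was followed for 8 min.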
LDHA inh: inhibitors of human lactate dehydrogenase A; hit rate 0.15% among 480,000; activity change, % (values are at about 110 or 230 µM); purified LDHA, NADH/diaphorase-resazurin fluorescence; active compounds read low; in the data active = activity change below about -30%; inconclusive = mostly about -25% to -30%;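 note: plate controls were DMSO wells for no effect and wells without enzyme for full effect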
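LDH5 2 nM; NADH 0.06 mM, pyruvate 0.2 mM; 200 mM Tris pH 7.4, EDTA, Tween-20; 5 min RT. Detection: diaphorase 0.133 mg/mL + resazurin 37 µM, fluorescence ex540/em590 at 0 and 20 min; normalized to enzyme-free and DMSO wells.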
TrxR1 substrate: rat thioredoxin reductase 1 substrate activity | O89049 | purified TrxR1 substrate turnover, NADPH consumption readout | Potency, µM (highest dose often 114 µM), for inactives: at the top dose activity change, negative = substrate turnover | hit rate 0.01% among 390,000; note: potency is the fitted concentration of half-maximal effect; nearly all actives have a fitted effect of over 50% in size
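Rat TrxR1, dispensed at 90 nM, was prereduced with 400 uM NADPH (final) for 5 min at ~22 deg C, then incubated with compound 15 min before 400 uM selenite. A first-read NADPH fluorescence drop versus no-compound background flagged substrates.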
GALK inh: blocks human galactokinase activity | hit rate 0.007% among 270,000 | Purified GALK, Kinase-Glo residual ATP luminescence | Potency, µM (series often up to 57.5 µM), without a hit: at the top dose activity change, negative = inhibition, actives largely listed as inhibitors | AID 1868 | P51570; note: potency is the fitted concentration of half-maximal effect
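GALK at 5 nM final was combined with compound, 35 uM ATP and 100 uM galactose in HEPES pH8.0 with MgCl2 and DTT. The reaction ran one hour at room temperature before luminescent ATP detection.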
Active calls of the source: *; u = inconclusive; x = no result given; [ ] = another dose, or the depositor's remark. Unless noted, calls come from the whole dose curve; as a rule, active = well fitted curve in the direction sought with a large enough effect; inconclusive = small, poorly fitted or top-dose-only effect, or another doubt; inactive = no such curve, though single readings can be large; an effect the other way counts as inactive or inconclusive. Unless noted, % is set by controls: 0 for no effect and ±100 for the full control effect.

SMILES | PI4K2A inh | a7 integrin act | TrxR1 inh | LDHA inh | TrxR1 substrate | GALK inh
COc1ccc(NC(=O)c2csc3c2CCCC3)cc1 | -61* | -8% | 17% | 1 | -4% | 0%
CCNc1nc(-c2cc(C)n(-c3cc(C)on3)c2C)cs1 | x | x | x | 2 | x | x
O=C(CCNS(=O)(=O)c1ccc(Br)cc1)NC1CCCCC1 | 4 | 35% | 2% | -6 | 1% | 0%
Cc1ccc(C(=O)Nc2nnc(S(=O)(=O)N(C)Cc3ccco3)s2)cc1 | -3 | x | 45% | 5 | 17% | x
CC(C)(C)c1ccc(-c2nnc(SCC(=O)Nc3ccc(S(=O)(=O)Nc4nccs4)cc3)n2Cc2ccco2)cc1 | -56* | x | x | x | x | x
Cc1cc(NC(=O)C(C)OC(=O)c2cc3c(s2)CCCC3)no1 (stereo unspecified) | x | x | x | -3 | x | x
O=C(CCl)N(c1ccccc1)C1CCCCC1 | 7 | -57% | 3.2µM* | -7 | 14%[57.1 µM] | -3%
Cc1ccc(CNC(=O)C2CCN(S(=O)(=O)c3cccs3)CC2)o1 | -3 | -19% | 8.9µM* | -4 | 1% | 2%
Cn1nc(-c2ccc(OCC(=O)N3CCOCC3)cc2)c2ccccc2c1=O | x | x | x | -31* | x | x
Cc1csc(/C(=N/OC(=O)c2ccco2)C(N)=O)n1 | 6 | -15% | 11µM* | 0 | 5% | 2%
O=C1C(=O)C(c2cc(O)c(O)c(O)c2)Oc2cc(O)cc(O)c21 (stereo unspecified) | x | x | 13µM* | 10 | -6% | x
Cc1ccc(NC(=O)CN2C(=O)N/C(=C/c3cccn3-c3ccc(C(=O)O)cc3)C2=O)cc1 | u | -17% | u | -30* | -12% | -1%
COc1ccc(C(=O)/C=C/C(=O)N(CC(=O)NC2CCCCC2)Cc2ccc(F)cc2)c(O)c1 | 0 | 4% | 4µM* | -4 | 7% | 3%
CN(Cc1ccccc1F)C(C(=O)NC1CC1)c1ccccc1 (stereo unspecified) | x | x | x | -4 | x | x
COc1ccc2cc([C@H](C)C(=O)NCCc3cccs3)ccc2c1 | x | x | x | -2 | x | x
N#C/C(=C\c1ccc(-c2cc(Cl)ccc2Cl)o1)C(=O)Nc1cccc2ncccc12 | -53* | x | u | x | 21%[57.1 µM] | x
Cc1ccc(NC(=O)CNc2nc(Nc3ccccc3)nc(Nc3ccccc3)n2)cc1C | x | x | x | -12 | x | x
Cc1[nH]n(-c2ncc(-c3ccccc3)s2)c(=O)c1C(c1ccc(Br)cc1)C(C#N)C#N (stereo unspecified) | 32 | 15% | 32µM* | -6 | -6% | 0%
O=C(N/N=C/c1ccc(N2CCOCC2)o1)c1cccc([N+](=O)[O-])c1 | -5 | 33% | 3.2µM* | 30 | -11% | x
CC(C)(C)c1ccc(C(=O)Nc2ccc(F)c(F)c2F)cc1 | x | x | x | -2 | x | x
COc1ccc(-n2c(C)c(C(=O)O)c3cc(OC)ccc32)cc1 | x | x | x | 2 | x | x
CC(=O)O/N=C1\C(=O)N(Cc2ccc(C)cc2)c2ccccc21 | 7 | -28% | -72% | -4 | -7% | -1%
COc1cccc(C2C=C(c3ccc(OC)cc3OC)Nc3nnnn32)c1 (stereo unspecified) | 0 | -30% | 45µM* | 2 | 3% | 3%
O=C(CSc1ncccn1)N1CCN(C(=O)CSc2ncccn2)CC1 | -4 | 13% | 0% | -9 | -8% | -1%
CCCS(=O)(=O)c1ncc(Cl)c(C(=O)N(Cc2ccccc2)Cc2ccco2)n1 | 4 | x | 1.8µM* | 0 | 12%[0.457 µM] | x
SMILES | PI4K2A inh | a7 integrin act | TrxR1 inh | LDHA inh | TrxR1 substrate | GALK inh
COc1ccc(/C=C/c2nc(C#N)c(NCCCn3ccnc3)o2)cc1OC | x | x | x | -1 | x | x
CN(CC(=O)Nc1ccc(N2CCOCC2)cc1)CC(=O)Nc1ccc(N2CCOCC2)cc1 | -1 | 0% | 15% | 0 | -2% | -1%
Cc1ccc(NC2=CC(=O)C(=O)c3ccccc32)cc1 | -66* | -66% | -1%[57.1 µM] | 37 | 1%[57.1 µM] | -1%
Cc1cnc(C(=O)Nc2c(-c3ccccc3)[nH][nH]c2=O)cn1 | u | x | x | 11 | x | x
CCn1c(CNC(=O)c2ccc3c(c2)OCO3)nnc1SCC(=O)c1ccc(OC)cc1 | x | x | x | -30* | x | x
CCN(CC(=O)Nc1cc(Cl)ccc1OC)CC(=O)NC1CCS(=O)(=O)C1 (stereo unspecified) | 9 | -31% | 14% | -36* | 7% | -1%
COc1ccc(CNC(=O)COC(=O)/C=C/c2ccco2)cc1 | -1 | 2% | 28µM* | 0 | -4% | 11%
Cn1c(=O)c2c(nc(Sc3ncnn3CC(=O)NC3CCCCC3)n2C)n(C)c1=O | 0 | 11µM* | -12% | 1 | -9% | 4%
Cc1ccc(NCCC(=O)c2cccs2)cc1Cl | 1 | -30% | u | -2 | -4% | 0%
COc1cccc(C(=O)Nc2ccc3oc(-c4ccccc4C)cc(=O)c3c2)c1 | x | x | x | 0 | x | x
CC(C)c1nnc2ccc(NCc3ccc(F)cc3)nn12 | x | x | x | -6 | x | x
O=C(OCn1ncc(Cl)c(Cl)c1=O)c1ccccc1Cl | 6 | -68% | 8.9µM* | -15 | -6% | -13%
CCN(Cc1cccc(F)c1)C(=O)Nc1ccc(N2CCN(C)CC2)cc1 | x | x | x | 3 | x | x
COc1cccc(OC)c1NC(=O)CN1CCN(C)CC1 | -4 | 10% | 5%[57.1 µM] | -32* | 3%[57.1 µM] | -5%
O=C(NC1CCCCCC1)C(=O)N1CCN(C(=O)c2cc3ccccc3[nH]2)CC1 | x | x | x | 7 | x | x
CN(C)CCCNCC(=O)Nc1ccccc1N1CCOCC1 | 5 | -16% | 12%[57.1 µM] | -32* | 7%[57.1 µM] | 1%
CCOc1ccc(S(=O)(=O)NCC(c2cccs2)S(=O)(=O)c2ccc(C)cc2)cc1 (stereo unspecified) | 17 | x | 0.89µM* | 4 | 0%[57.1 µM] | x
CCOc1ccccc1Oc1c(C)oc2cc(OC(=O)c3ccc4c(c3)OCO4)ccc2c1=O | x | x | x | 1 | x | x
CCOc1ccccc1NC(=O)Cn1nc(-c2ccco2)ccc1=O | -1 | -6% | 32µM* | -3 | 3% | -1%
CC(C)C(=O)N1CCN(Cc2coc(-c3ccc(Cl)cc3)n2)CC1 | x | x | x | -19 | x | x
COc1ccc(C(=O)/C=C/C(=O)N(CC(=O)NCCC(C)C)Cc2cccs2)c(O)c1 | 1 | 0% | 2.8µM* | -1 | -5% | -1%
COCCNC(=O)c1cc2cc3ccc(OC)cc3nc2o1 | -4 | -21% | 71µM* | -3 | 868% | -5%
